This is a sample that favours compounds with a hit; in the whole collection about 1.6% have one here.
PERK inh – inhibitors of human PERK kinase. hit rate 0.17% among 220,000. inhibition, % at 5.6 µM. CHO PERK-DD fusion, SEAP luminescence translation reporter;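 active = inhibition above the mean inhibition of all tested compounds plus 3 SD, set separately per screening campaign, cut at about 2.9% in these data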;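 note: PERK kinase domain activated by AP20187 dimerizer at 100 nM; 0% = DMSO with dimerizer and 100% = rapamycin at 8.4 µM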
eIF4H inh – inhibitors of RNA binding by human eIF4H; Q15056; eIF4H fluorescence polarization binding assay; AID 2012; hit rate 0.94% among 290,000; inhibition, % at 35 µM;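 note: calls also rest on retests at 20 µM and on dose response follow-up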
PABP1 MLLE inh – inhibitors of microRNA-mediated deadenylation, human PABP1 MLLE binding; hit rate 0.36% among 360,000; inhibition, % at 20 µM; P11940; GST-MLLE / FITC-PAM2 fluorescence polarization; in the data active = inhibition above about 35%, passing the limit was not always enough;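 note: plate controls were DMSO wells with GST-MLLE for no effect and wells lacking GST-MLLE protein for full effect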
eIF4E-4G inh – inhibitors of eIF4E and eIF4G interaction in translation initiation. P63073+Q04637. TR-FRET eIF4E-eIF4GI(517-606) binding, 2 h. inhibition, % at 21.7 µM. hit rate 0.37% among 220,000. AID 782;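 active = inhibition above about 30%, limit read from the data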;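 note: 0% = full FRET control wells and 100% = background wells lacking eIF4GI fragment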
PABP polyA inh – PABP-poly(A) binding inhibition. P11940. PABP-poly(A) RNA binding, fluorescence polarization. calls only at 35 µM. hit rate 1% among 290,000;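 note: calls also rest on retests at 20 µM and on dose response follow-up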
* = called active by the depositor; i = inactive; ? = inconclusive; · = not tested or not shown; + = active, no number. Unless noted, the rule behind the calls is not given here.

SMILES	PERK inh	eIF4H inh	PABP1 MLLE inh	eIF4E-4G inh	PABP polyA inh
O=C(N/N=C/c1cc(Br)c(Br)o1)c1cccnc1	0	?	59*	6	i
Cc1c(C(=O)OCC2CCCO2)[nH]c2c1C(=O)CC(c1ccco1)C2 (centres undefined)	-1	90*	0	2	+
O=[N+]([O-])c1ccc2nc(N3CCCC3)sc2c1	·	34	-87	·	+
CN(/N=C/c1c[nH]c2ccccc12)c1cnn(-c2ccc(F)c(Cl)c2)c(=O)c1Cl	1	78*	-92	-7	+
Cc1ccc2cc(C)c3nnc(SCC(=O)c4cccs4)n3c2c1C	-1	96*	4	6	+
C=CCn1c(O)c(N=NC(=O)OCC)c2ccccc21	0	+	5	3	i
Cc1ccc(S(=O)(=O)N2CCCC2C(=O)NCc2ccc3c(c2)OCO3)cc1 (centres undefined)	-1	3	-10	2	i
Cc1cc(NC(=O)CCC(=O)N(CC(=O)NCC2CCCO2)c2ccc(C(C)C)cc2)no1 (centres undefined)	·	-5	9	·	i
S=c1[nH]nc(-c2ccco2)n1/N=C/C=C/c1ccco1	1	92	-8	2	i
Cc1ccc(-c2c(C#N)c(N)nc3c2CCCCCC3)o1	0	4	24	2	i
O=C(N/N=C/c1cc2c(c([N+](=O)[O-])c1)OCO2)c1ccncc1	·	19	4	·	i
Nc1ccc(S(=O)(=O)Nc2nc3ccccc3o2)cc1	·	55*	11	·	+
COCCn1c(SCC(=O)NCC2CCCO2)nc2c(c1=O)SCC2 (centres undefined)	·	12	126*	·	i
COc1cc(/C=N/NC(=O)c2ccncc2)ccc1OC(=O)c1cccc(Br)c1	·	-3	3	·	i
Cn1c(=O)oc2cc(S(=O)(=O)N3CCN(c4cccc(Cl)c4)CC3)ccc21	1	103*	-7	-2	+
CCCc1nnc(NC(=O)CCC(=O)Nc2ccc(Br)cc2)s1	·	·	9	·	·
Cc1ccc(N2CC(C(=O)NCCC3=CCCCC3)CC2=O)cc1 (centres undefined)	·	·	-8	·	·
O=C(O)c1ccc(COc2ccccc2/C=C2/NC(=O)N(c3cccc(Cl)c3)C2=O)cc1	0	54*	-5	-3	+
CCCc1cc(C(=O)Nc2cc(Br)ccc2O)no1	3.1*	-8	-7	-2	i
COc1cc2[nH]c(=S)n(NC(=O)c3ccccc3)c(=O)c2cc1OC	0	2	36*	-4	i
O=C(Nc1ccc2ccccc2n1)c1ccccc1Br	·	2	0	·	i
C/C(=N\OC(=O)c1ccc(F)cc1)c1nccs1	3.2*	5	-1	-2	i
O=C(O)C(O)Cc1c[nH]c2ccccc12 (centres undefined)	1	2	-11	-2	i
OCCNCCSc1nc(C2CCCCC2)n(-c2ccccc2Cl)n1	0	4.8*	1	-8	i
O=C(CSc1ccc2nnc(-c3ccccc3)n2n1)N1CCCCC1	·	·	40*	·	·
SMILES	PERK inh	eIF4H inh	PABP1 MLLE inh	eIF4E-4G inh	PABP polyA inh
O=C1N=C(N2CCOCC2)S/C1=C1\C(=O)N(Cc2ccccc2)c2ccc(Br)cc21	·	-10	·	·	i
CCCC[N+](CC#CCO)(CC#Cc1ccccc1)CCCC	1	5	-8	-1	i
O=C1C(Cc2ccc(O)cc2)NC(=S)N1c1ccccc1 (centres undefined)	3.0*	-8	-52	5	i
CSCCC(=O)N1CCC(CCC(=O)NC2CC2)CC1	·	-6	20	·	i
CCC1CCCCN1C(=O)CSc1nc2c(cnn2-c2ccc(C)cc2)c(=O)[nH]1 (centres undefined)	3.2*	3	8	-9	i
COc1ccc(NC(=O)CN2CCN(c3c(C)cc(C)cc3C)CC2)cc1	·	0	-11	·	i
Cc1ccc(NC(=O)COC(=O)[C@@H]2CC(O)CN2S(=O)(=O)c2ccc3c(c2)OCCO3)cc1 (some centres undefined)	·	·	-1	·	·
CSC1=N/C(=C\c2ccccc2F)C(=O)S1	2	-1	9	-7	i
NC(=O)C1CCN(C(=O)CN2CCCc3ccccc32)CC1	0	78*	33	-8	+
O=c1c(C=Nc2cccc(C(F)(F)F)c2)c[nH]n1-c1cccc(Cl)n1	4.3*	-2	-4	-26	i
O=C1CC(=O)OC(c2ccc([N+](=O)[O-])cc2)O1	·	·	19	·	·
Cc1ccc(CN2CCN(CC(=O)N/N=C/c3ccc(C)o3)CC2)cc1	0	-5	-9	4	i
COc1cccc(NCc2cc(=O)oc3cc(C)c(C(C)C)cc23)c1	·	-13	9	·	i
CCCS(=O)(=O)c1ccc(COC(=O)c2cccc(NC(=O)C(C)C)c2)cc1	0	+	5	4	+
CCCn1c(/C=C/c2cc[n+](C)cc2)nc2ccccc21	·	38	-20	·	+
COCCOC(=O)c1c(NC(=O)COC(=O)Cc2cccc(OC)c2)sc(C(N)=O)c1C	·	-2	-7	·	i
Cc1ccc(C#N)c(SCc2ccccc2[N+](=O)[O-])n1	-1	-7	12	-4	i
C[C@H]1COC(=O)[C@H](Cc2ccc(F)cc2)C/C=C\C[C@H](CC(=O)NCCO)C(=O)N1	·	·	1	·	·
Cc1cc(C)n(Cc2cc(C(=O)O)c3ccccc3n2)n1	0	-12	-9	9	i
CC(SC1=Nc2ccccc2C2CC=NN12)C(=O)NC1(C#N)CCCCC1 (centres undefined)	·	·	41*	·	·
S=C(Nc1ccc2nc(-c3ccccn3)c(-c3ccccn3)nc2c1)N1CCCCC1	0	38	30	1	+
c1ccc(Nc2nc3ccccc3n3nnnc23)cc1	1	?	22	4	?
COC(=O)c1ccc(CNC(=O)c2c3c(nc4ccccc24)CCN(Cc2ccccc2)C3)cc1	-1	87*	-20	4	+
CC(OC(=O)CCN1C(=O)c2cccc([N+](=O)[O-])c2C1=O)C(=O)Nc1cc(Cl)cc(Cl)c1 (centres undefined)	1	-1	-37	-4	i
O=C(O)CSc1cc(C(=O)c2cc(F)ccc2O)cn2c(=O)c3c(-c4ccccc4)csc3nc12	0	50*	-18	22	i
O=C(/C=C/c1ccc(Cl)cc1)Nc1nccs1	1	+	5	6	i
Cc1ccsc1C(=O)N1CCC1(C)C(=O)NS(=O)(=O)c1ccccc1 (centres undefined)	·	·	15	·	·

Screening data deposited in PubChem by several laboratories.
